Source: PubChem BioAssay (NCI)
The panel holds about 79,000 compounds, 15% with a hit somewhere; the sample as a whole holds those more often. A number with no mark means an inactive call. Activity calls are given as the source filed them. No stated cut-off is given here; in the data, active means growth inhibition above about 70%; inactive means the rest.

Experiments:
[1] = NCI Yeast Anticancer Drug Screen. Data for the rad50 strain (AID 155);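 further: 0% = growth of vehicle-only cultures of the same strain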; conditions: S. cerevisiae rad50 strain growth inhibition, active compounds read high; at 50.0 µM unless noted
Summary of the method: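 DNA repair mutant yeast, compound exposure, growth read-out; inhibition is taken relative to vehicle.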

[2] = NCI Yeast Anticancer Drug Screen. Data for the mec2-1 strain (AID 157); conditions: S. cerevisiae mec2-1 strain, active compounds read high; at 50.0 µM unless noted
Summary of the method: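 Using mec2-1 yeast: add compound, measure growth, express inhibition versus vehicle-treated cultures.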

[3] = NCI Yeast Anticancer Drug Screen. Data for the sgs1 mgt1 strain (AID 161);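 further: 0% = growth of cultures given vehicle only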; conditions: S. cerevisiae sgs1 mgt1 strain, active compounds read high; at 50.0 µM unless noted
Summary of the method: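 Growth of a repair-deficient yeast mutant was monitored after compound treatment and expressed as inhibition relative to vehicle-treated cultures.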

[4] = NCI Yeast Anticancer Drug Screen. Data for the cln2 rad14 strain (AID 165);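 further: 0% = growth equal to vehicle treated cultures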; conditions: S. cerevisiae cln2 rad14 strain, active compounds read high; at 50.0 µM unless noted
Summary of the method: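 Yeast strain cln2 rad14, bearing defects in cell cycle control and DNA repair, serves as the test system; values reflect growth inhibition compared with vehicle.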

[5] = NCI Yeast Anticancer Drug Screen. Data for the bub3 strain (AID 167); conditions: S. cerevisiae bub3 mutant strain, active compounds read high; at 50.0 µM unless noted
Summary of the method: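 In this screen, a yeast mutant lacking normal mitotic checkpoint function is challenged with compound. Relative growth versus vehicle gives the inhibition value.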

[6] = NCI Yeast Anticancer Drug Screen. Data for the mlh1 rad18 strain (AID 175); conditions: S. cerevisiae mlh1 rad18 strain growth inhibition, active compounds read high; at 50.0 µM unless noted
Summary of the method: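 Steps: expose repair-defective yeast to compound; measure growth; express inhibition against vehicle-treated controls.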

Row | SMILES | growth inhibition [1] | growth inhibition [2] | growth inhibition [3] | growth inhibition [4] | growth inhibition [5] | growth inhibition [6]
1 | CCCCNC(=S)NNC(=O)c1ccncc1 | -0.35% | 3.65% | -0.55% | 5.5% | 10.7% | 3.45%
2 | COc1ccc(C2OC3=C(Nc4cc(C)c(C)cc4N3)C2=O)cc1 (stereo not given) | 11.2% | -8.05% | 2.05% | -1.35% | -22.3% | 13.8%
3 | NN=C(c1ccc([N+](=O)[O-])cc1)c1ccc([N+](=O)[O-])cc1 | -3.3% | 0.55% | -25.6% | -9.65% | 27% | -0.7%
4 | O=C(Oc1cc2c(cc1Br)OCO2)c1cccc2ccccc12 | 0.85% | -30.3% | 9.8% | -48.7% | 6.95% | -27.2%
5 | Cc1ccc(NP(=O)(Nc2ccc(C)cc2)c2ccc([N+](=O)[O-])cc2)cc1 | 93.2% (active) | 94.2% (active) | 92.7% (active) | 92.1% (active) | 85.3% (active) | 95.6% (active)
6 | O=[N+]([O-])c1c[nH]c2ncnc(Cl)c12 | 4.25% | 0.6% | 0.35% | -6.8% | -3% | 6.8%
7 | O=C(NCC1CC1)c1cccs1 | -41.4% | -50.9% | -18.9% | -23.6% | -21.6% | -50.4%
8 | Cc1ccc(C(CC(=O)C(C)(C)CN2CCCCC2)SCCS(=O)(=O)O)cc1 (stereo not given) | 7.5% | -7.95% | 11.1% | 9.4% | 4.3% | 20%
9 | OCc1ccccc1Sc1ccccc1CO | 15.8% | -8.6% | 2.6% | 11.8% | -31.6% | 24%
10 | CCOC(=O)CN1C(=O)/C(=C2\SC(=S)N(CC(=O)OCC)C2=O)SC1=S | 19.1% | 9.95% | 16.1% | 7.7% | -3.9% | 9.4%
11 | COC(=O)C(C)(N=Cc1ccccc1)c1ccccc1 (stereo not given) | -34.2% | -30.9% | 6.7% | 17.4% | -9.75% | 0.6%
12 | CCNC(=O)c1ccc(C(C)C)cc1 | 8.4% | -7.2% | 14.2% | 4.75% | 2.15% | 5.75%
13 | CC1CCC2(OC1)OC1CC3C4CCC5CC(O)CCC5(C)C4C(O)CC3(C)C1C2C (stereo not given) | 42.5% | 5.65% | 43% | 36.8% | 52.1% | 24.1%
14 | O=C(O)c1cc([N+](=O)[O-])c(O)c2ccccc12 | 9.15% | 2.8% | 6.1% | -22.1% | -16.1% | 21.8%
15 | CC(CC(=O)Nc1ccccc1CC(c1c[nH]c2ccccc12)c1c[nH]c2ccccc12)C(=O)O (stereo not given) | 0.6% | -14.2% | 3.4% | -12.9% | 6.7% | 17.5%
16 | COC(=O)C(=O)c1c(C(=O)OC)nc2nnc(N)n2c1-c1cccc([N+](=O)[O-])c1 | 23.6% | -4.35% | 3.1% | 17.3% | 12.4% | 18%
17 | O=S1(=O)C(=C(c2ccccc2)c2ccccc2)S(=O)(=O)c2ccccc21 | 39.7% | 13.3% | 13.9% | 23.9% | -6.55% | 29.1%
18 | CN(c1ccccc1)c1c(Cl)c(=O)oc2c1ccc1nc(-c3ccccc3)sc12 | 44.6% | 24.8% | 35.7% | 43.5% | -4.3% | 32.9%
19 | O/N=C1\c2ccccc2-c2cccc(Br)c21 | 0.25% | 2.9% | 4.55% | -40.6% | -9.6% | 5.45%
20 | O=S(=O)(N/N=C/c1cccc(Cl)c1Cl)c1ccccc1 | 9.3% | 3% | 4.4% | -37.6% | 3.5% | 21.5%

Row | SMILES | growth inhibition [1] | growth inhibition [2] | growth inhibition [3] | growth inhibition [4] | growth inhibition [5] | growth inhibition [6]
21 | CC/C(C)=N\NS(=O)(=O)c1ccc(NC(C)=O)cc1 | -5% | -14.3% | 18.1% | 20.8% | -33.5% | -0.7%
22 | CCOC(=O)CSCC(=O)OCC | 3.6% | -9% | -17.2% | 8.45% | -9.4% | -4.65%
23 | COC(=O)Nc1ccc(Cc2ccc(NC(=O)OC)cc2)cc1 | 26.1% | 7.35% | 27.5% | 15.7% | 33.5% | 29.6%
24 | CCC1(CC)SC=C(C)NC1=O | -4.65% | -1.65% | 12.6% | -24.7% | -14.7% | 6.75%
25 | COC1OC(COC(=O)c2ccc([N+](=O)[O-])cc2)C2SC12 (stereo not given) | 9.5% | -9.1% | 1.8% | -27.6% | 6.7% | 2.65%
26 | OCC1OCOC(CO)(CO)C1O (stereo not given) | 1.15% | 0.05% | 8.1% | -44.3% | 21.7% | 3.75%
27 | CC(C)=CC(=O)CC1(C)CCC(c2ccoc2)O1 (stereo not given) | -18.8% | -32.9% | -11.6% | 14% | 6.35% | -16%
28 | COc1ccc(C2(O)OCC(COc3cc(C)c(Cl)c(C)c3)O2)cc1OC (stereo not given) | -10% | 1.35% | 8.85% | 18.5% | -6.05% | 3.45%
29 | COc1ccc(Cl)cc1NC(=O)Oc1ccc(NC(C)=O)cc1 | 3.2% | -0.6% | -1.15% | -1.3% | 11% | 4.25%
30 | CCO/C=C(\C)CC1([N+](=O)[O-])C(=O)c2ccccc2C1=O | 7.95% | -4.75% | 16.1% | -3.75% | 11.5% | 15.8%
31 | c1ccc(CN(Cn2cccn2)Cn2cccn2)nc1 | 7.15% | -9% | 23.1% | 23.9% | -0.4% | 34.8%
32 | CCOC(=O)CC/C=N/Nc1ccc([N+](=O)[O-])cc1[N+](=O)[O-] | 20.6% | -14% | 6.7% | -45.5% | 6.55% | 0%
33 | Clc1ccc(C2ON=C(c3ccccc3)N2C23CC4CC(CC(C4)C2)C3)cc1Cl (stereo not given) | 5.65% | -17.6% | 2.8% | -20% | -7.9% | -1%
34 | CC(=O)OCCOCNC(=S)N/N=C(\C)c1ccco1 | -19.9% | -8.3% | 3.4% | 3.8% | -4.95% | -11.9%
35 | COCCCCCCCCCCCC(=O)O | -23.4% | 1.3% | -46.2% | -0.15% | -21.2% | -63.7%
36 | CN(C)c1ccccc1C(=O)N/N=C\c1ccc(-c2ccccc2)cc1 | 7.05% | 4.95% | 0.6% | 12.3% | 0.35% | 19.6%
37 | O=[N+]([O-])c1ccc(S/N=C\c2ccccc2)c([N+](=O)[O-])c1 | -9.95% | 13.7% | 0.25% | 14.6% | 7.2% | 8.55%
38 | CC(=O)c1c(C)cc2cc(C)cc(O)c2c1O | 30.9% | 17.9% | 1.4% | 0.6% | 0.4% | 29.9%
39 | COC(=O)/C([O-])=C(\C(=O)OC)[n+]1cc(Br)cc2ccccc21 | 4.15% | 1.85% | 31.6% | -9.5% | 56.8% | -7.4%
40 | O=C1C(NCCc2cc(Br)c(O)c(Br)c2)=CC(=O)c2ncccc21 | 31.9% | 37% | 33.9% | 18.2% | 34% | 28.4%
